Inhibition data for 94 molecules are collected here from PubChem BioAssay AID778 (Sanford-Burnham Center for Chemical Genomics, 2007).

Screen size: about 96,000 compounds; about 20,000 (21%) were called active. Not all results are given here. Unmarked numbers belong to inactive results.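 How the source made its calls: active means CYP2C19 inhibition above a set limit at 5 µM in the primary screen (cut at about 50% in these data); inactive means the rest.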

The target in the assay is Cytochrome P450 2C19 (Homo sapiens) (UniProt P33261). As to the kind of experiment: blockers of cytochrome P450 2C19 activity – biochemical, luminescence, ADME assay, primary screen (AID 778).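 Further: plate controls were negative control wells for no effect and 2.5 mM tranylcypromine positive control for full effect.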 The note with it: CYP2C19 Supersomes, luciferin-H EGE luminescence, 30 min; at 5 µM; stronger effect = higher value.
Cytochrome P450 2C19 (Homo sapiens), sequence (P33261 whole entry, looked up): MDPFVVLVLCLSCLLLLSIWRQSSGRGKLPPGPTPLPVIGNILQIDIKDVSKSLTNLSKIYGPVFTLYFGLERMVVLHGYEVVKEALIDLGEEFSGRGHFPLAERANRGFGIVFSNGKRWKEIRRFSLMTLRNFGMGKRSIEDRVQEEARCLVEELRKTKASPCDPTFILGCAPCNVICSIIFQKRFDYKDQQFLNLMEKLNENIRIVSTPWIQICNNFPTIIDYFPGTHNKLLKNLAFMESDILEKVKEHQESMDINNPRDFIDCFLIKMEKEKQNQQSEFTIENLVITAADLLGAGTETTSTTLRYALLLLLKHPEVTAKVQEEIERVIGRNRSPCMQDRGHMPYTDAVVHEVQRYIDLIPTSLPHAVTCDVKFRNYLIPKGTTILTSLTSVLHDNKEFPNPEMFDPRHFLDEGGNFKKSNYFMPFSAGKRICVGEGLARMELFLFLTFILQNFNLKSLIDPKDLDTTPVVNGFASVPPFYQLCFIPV
Turning to `CC(=O)N1CCCc2cc(S(=O)(=O)CCC(=O)N3CCN(c4ccccc4)CC3)ccc21`, the inhibition (usually the drop in the measured response relative to a control, in per cent) was 29.1%.
In the case of `COc1ccccc1-c1n[nH]c2c1[C@H](C)CC[C@H]2C(C)C`, the inhibition is 21%.
For `Cc1onc(-c2ccccc2Cl)c1C(=O)NCCn1ccc2ccccc21` the value was 83.5% (active); for `CC1CN(Cc2nc3c(c(=O)n(C)c(=O)n3C)n2Cc2cccc(Cl)c2)CC(C)O1` (centres undefined), 35.9%.
For the molecule `CC(=O)N(CC1CCCO1)C1(C(=O)NC2CCCC2)CCCCC1` (centres undefined), the inhibition is 3.8%.
The figure for `CCC(C)(C)n1nnnc1CN1CCN(c2nc3ccc(C)cc3cc2C#N)CC1` is 0.3%; for `O=C(C1CCN(S(=O)(=O)c2cnc[nH]2)CC1)N1CCN(Cc2ccc3c(c2)OCO3)CC1` it is 11.6%; for `Cc1ccc(/C=N/NC(=O)Cn2nc(C)c(Br)c2C)o1` it is 50.5% (active).
Take `COCCn1c(=S)[nH]c2cc(C(=O)NCCc3ccc(OC)c(OC)c3)ccc2c1=O`: the inhibition was 17.7%.
For `COc1cccc(OCCOc2cccc(/C=N/n3cnnc3)c2)c1` the value was 54.7% (active).
Consider `CCN(CC)C(=O)C1CCC(C)(C(=O)O)C1(C)C` (centres undefined), for which the inhibition is -4.4%.
Take `COc1ccc(NS(=O)(=O)c2ccc(NC(=O)C(C)(C(F)(F)F)C(F)(F)F)cc2)nn1`: the inhibition was -7.1%.
For the molecule `CC(Oc1ccc(F)cc1F)C(=O)/C=C/N(C)C` (centres undefined), the inhibition was -6.9%.
With `O=C1Nc2c(Br)cc(Br)cc2C1(O)N1CCOCC1` (centres undefined), the inhibition was 41.6%.
The figure for `CCN1CCN(c2c(Cl)cccc2NC(=O)c2ccc(Br)o2)CC1` is 16%; for `C/C(CC(O)(/C=N/O)c1ccccc1)=N\O` (centres undefined) it is -13%.
In the case of `Cc1ccccc1-c1ccc(Nc2ccc(C(=O)N3CCOCC3)cc2)nn1`, the inhibition was 34.2%.
As to `CSCCC(NC(=O)C1CCC(C)CC1)C(=O)NCc1ccco1` (centres undefined), the inhibition was 8.2%.
Take `Cc1cc(C)cc(N(CC(=O)Nc2c(C)n(C)n(-c3ccccc3)c2=O)S(C)(=O)=O)c1`: the inhibition was 63.2% (active).
For `COC(=O)c1cc(OC)c(OC)cc1NC(=O)CSc1ccc(C)cc1` the value was 29.5%; for `O=C(OCc1nnc(-c2ccccc2)o1)c1ccc2c(c1)C(=O)N(CCc1ccccc1)C2=O`, 0.5%.
The figure for `COCn1c(COc2ccccc2)nc2ccccc21` is 51.4% (active).
For `O=C(c1ccc2c(c1)OCCO2)C1CCN(S(=O)(=O)c2cccc(F)c2)CC1` the value was 35.4%.
For the molecule `CCN1CCN(C(=O)/C=C\C(=O)O)CC1`, the inhibition was -10.4%.
The figure for `COc1ccccc1NC(=O)CSc1nnc(Cc2cccn2C)n1-c1ccc(F)cc1` is 66.3% (active); for `CCOC(=O)N1CCN(S(=O)(=O)c2cc3c(cc2C)NC(=O)CO3)CC1` it is 12.1%; for `Cn1cccc1C(=O)NC(=O)COC(=O)Cc1coc2ccc3ccccc3c12` it is 31.8%.
The figure for `Cc1ccc(N(CC(O)CN2CCCC2)S(=O)(=O)c2ccccc2)cc1` (centres undefined) is 16.8%; for `C(=C\c1ccccc1)/CSc1nnc(-c2cccnc2)n1Cc1ccco1` it is 72.6% (active); for `Cc1ccc(OC(=O)c2cc3ccccc3o2)cc1` it is -12.8%.
Take `CCOC(=O)c1c(-c2ccc(C)cc2C)csc1NC(=O)CSc1nnnn1C`: the inhibition is 27.2%.
In the case of `c1ccc(CC2CCN(c3nc4ccccc4n4cnnc34)CC2)cc1`, the inhibition is -7.7%.
As for `O=C1CC(c2ccccc2)C(=O)N1c1cccc(O)c1` (centres undefined), the inhibition is 60.7% (active).
With `CCC(=O)N(C)C(c1ccccc1Cl)c1nnnn1-c1c(C)cccc1C` (centres undefined), the inhibition was 11.1%.
As to `O=C(c1cc(-c2ccccc2O)on1)N1CCCC1`, the inhibition was 17.3%.
Regarding `CCOC(=O)Cc1c(C)nc2c(C#N)c(C)nn2c1C`, the inhibition was 12.9%.
As to `Cc1c(C(=O)CN2CCOCC2)[nH]c2ccccc12`, the inhibition was 56% (active).
Consider `CN(C)c1ccc(-n2cccc2/C=C2/SC(=Nc3ccc(F)cc3)NC2=O)cc1`, for which the inhibition was 2.9%.
With `CC1C(c2ccccc2)=[N+]([O-])C2(CCCC2)N1O` (centres undefined), the inhibition was 18.6%.
Consider `Cc1ccc2[nH]c(=O)c(-c3nc4c(C)cccn4c3NCc3ccco3)cc2c1`, for which the inhibition is -0.9%.
For `Cc1cc(C(=O)CC#N)c(C)n1CC(F)(F)F`, the inhibition is 17%.
Turning to `COC(=O)c1sc(NC(=O)c2csc3c2CCCC3)nc1C`, the inhibition is -10.6%.
For `CCOC(=O)N1CCN(C(=O)C2CCN(S(C)(=O)=O)CC2)CC1`, the inhibition is -15%.
With `O=c1nc(N2CCOCC2)nc2n1CCO2`, the inhibition was 1.1%.
For the molecule `Cc1cccc(NC(=O)c2sc3nc4c(c(-c5ccco5)c3c2N)CCC4)c1`, the inhibition is 13.8%.
On to `Cc1ccc(S(=O)(=O)N2CCN(S(=O)(=O)N3CCOCC3)CC2)cc1`, for which the inhibition was 7.3%.
Regarding `CCC(=O)Nc1ccc(C(=O)Nc2ccc3c(c2)C(=O)N(CC2CCCO2)C3=O)cc1` (centres undefined), the inhibition was -1%.
For `COc1cc(N=Cc2c(O)[nH]c3ccccc23)cc(OC)c1OC` the value was 63.9% (active); for `Cc1ccc(S(=O)(=O)N2CCC(C(=O)N[C@@H](C)C(=O)NCc3ccccc3)CC2)cc1`, 6%.
For `Cc1nc2cc(-c3ccc(F)cc3)nn2c(N2CCOCC2)c1C`, the inhibition is 5.1%.
With `COCCCNC(=O)C1CC(=O)N(c2ccc(C)cc2)C1` (centres undefined), the inhibition was 5.7%.
Take `Cc1ccc(Cc2nc(-c3cccc(C)c3)no2)cc1`: the inhibition is 2.2%.
`CCOC(=O)c1nc(Nc2ccc(C(=O)OC)cc2)c2ccccc2n1`: the inhibition is 49.1%.
With `c1ccc2c(c1)C(=NC1CCCCC1)NC2=NC1CCCCC1`, the inhibition was 4.5%.
As for `CCOC(=O)Cn1c(N)c(C(=O)OC)sc1=S`, the inhibition was 26.8%.
Take `CCOc1ccc(C(CCc2ccccc2)NC(=O)c2ccc(OC)c(OC)c2)cc1OCC` (centres undefined): the inhibition is 56.7% (active).
Turning to `CCCNC(=O)Nc1ccccc1C(=O)Nc1ccc(OC)cc1`, the inhibition is 40.1%.
For `CN(C(=O)CSc1nnnn1-c1ccccc1)C1CCCCC1` the value was 71.1% (active); for `CCn1c(SCC(=O)Nc2ccc3c(c2)OCCO3)nc2c(c1=O)SC(C)C2` (centres undefined), 61.9% (active); for `COC(=O)C1CCN(CC(N)=O)CC1`, -8.8%.
As to `CCOc1ccc(CN2CCCN(C)CC2)cc1`, the inhibition was -4.6%.
For `Cc1cc(C)c2c(c1)cc(C)c1nnc(SCC(=O)Nc3cc(C)on3)n12`, the inhibition was 12.6%.
In the case of `CS(=O)(=O)N1CCN(c2cccc(Cl)n2)CC1`, the inhibition is 46.3%.
As for `O=C(c1ccccc1)C(Cn1cncn1)C(Sc1ccccc1)c1ccccc1` (centres undefined), the inhibition was 99.3% (active).
For `CCCCSc1nnc(-c2ccc(C)cc2)o1` the value was 49.4%.
The figure for `Cc1nc2ccccc2c2oc(C(=O)NCCCN3CCC(C)CC3)cc12` is -6.7%; for `CCOC(=O)C1CCCN(C(=O)c2sc3nc(C)nc(N4CCOCC4)c3c2C)C1` (centres undefined) it is -5%; for `Cc1cc(C(=O)OC(C)C(=O)Nc2cccc(S(=O)(=O)N3CCOCC3)c2)c(C)o1` (centres undefined) it is 96.4% (active).
As to `CCCCNC(=O)C1CCCN(S(=O)(=O)c2ccc(S(=O)(=O)NCC(C)C)cc2)C1` (centres undefined), the inhibition was 6.5%.
For `Cc1c(C(=O)NCC2CCCO2)sc2nc(-c3ccccc3)cn12` (centres undefined) the value was 27.4%.
Regarding `COC(=O)Cc1cc(=O)oc2c(C)c(O)ccc12`, the inhibition is 17.9%.
In the case of `COc1cc(Cl)c(C)cc1NC(=O)CSc1nnc(-c2cccnc2)n1Cc1ccco1`, the inhibition was 60.5% (active).
For `CN(CC(=O)NC1CCCCC1)S(=O)(=O)c1ccc(Br)s1`, the inhibition is 11.4%.
The figure for `Cc1ccc(SCC(=O)Nc2ncc(C)s2)cc1` is 49.5%; for `COc1cc(C2C(C(=O)Nc3ccccc3OC)=C(C)Nc3ncnn32)ccc1O` (centres undefined) it is -5%; for `O=C(COC(=O)c1ccc(Oc2ccccc2)cc1)Nc1nnc(-c2ccccc2)o1` it is 34.2%.
With `CCC1(C)N(O)C(C)(C)C(c2ccc(OC)cc2)=[N+]1[O-]` (centres undefined), the inhibition was -7.3%.
For the molecule `COc1ccc2c(c1)CCc1c(C(=O)N3CCc4ccccc4C3)noc1-2`, the inhibition is 74.1% (active).
As to `O=C(CC1CCCCC1)Nc1c2c(nn1-c1ccc(F)cc1)CS(=O)(=O)C2`, the inhibition was 5%.
The figure for `CCCc1cc(=O)[nH]c(SCC(=O)c2cc(C)n(CCC)c2C)n1` is 29.3%.
On to `Cc1nnc(SCC(N)=O)n1CC1CCCO1` (centres undefined), for which the inhibition was 8%.
As for `CCSC1=C(C#N)C(=O)n2c1cc1c2CCCC1`, the inhibition was 10.1%.
For `O=C(CCS(=O)(=O)c1cccc2nsnc12)N1CCN(c2ccccc2F)CC1` the value was 45.5%.
Turning to `O=C(C(NS(=O)(=O)c1cccc2nsnc12)c1ccccc1)N1CCN(c2ccccc2)CC1` (centres undefined), the inhibition is 86.3% (active).
Turning to `CC(=O)Nn1cc2c(=O)n(C)c(=O)n(C)c2c1`, the inhibition was -4.8%.
The figure for `N#C/C(=C(/O)COc1cccc2ccccc12)c1nc2ccccc2[nH]1` is 12%.
With `CC(C)(C)NC(=O)C(c1ccncc1)N(C(=O)CNC(=O)c1ccco1)c1ccc2c(c1)OCO2` (centres undefined), the inhibition is 25.7%.
Regarding `Cc1cc(C(=O)OCC(=O)NCc2ccco2)c(C)n1-c1ccccc1`, the inhibition was 71.8% (active).
As to `O=C(O)CCC(=O)N(Cc1ccco1)c1nc(-c2ccccc2)cs1`, the inhibition was 2.5%.
On to `O=C(NCc1ccco1)C1CCCN(S(=O)(=O)c2ccccc2)C1` (centres undefined), for which the inhibition is 40.8%.
`NC(N)=N/N=C/c1ccc(OCc2ccc(Cl)cc2Cl)cc1`: the inhibition is -10.2%.
The figure for `CCCCCCCC(=O)NC(Nc1ccccc1OC)C(Cl)(Cl)Cl` (centres undefined) is 3.6%.
With `CSc1ccccc1C(=O)Nc1cccc(C(C)=O)c1`, the inhibition is 3.3%.
`CC(=O)c1cc(NC(=O)c2ccccc2)c(=O)oc1/C=C/N(C)C`: the inhibition was 0.3%.
